Source: PubChem BioAssay (National Center for Advancing Translational Sciences (NCATS))
Many of the other results were omitted from the sample, so hits are more common in it than they were.
SARS PLP yeast: qHTS of Yeast-based Assay for SARS-CoV PLP | AID 485353, 2010 | S. cerevisiae expressing SARS-CoV PLpro, growth rescue | actives 0.19% (n = 330,000) | Potency, µM (top dose mostly 32.9 µM), for the others: top-dose activity, positive = growth rescue, most hits filed as activators; calls by dose curve; note: potency is the fitted concentration of half-maximal effect; 0% is about no effect; nearly all actives have a fitted effect of over 55% in size
LmPK inh: qHTS Assay for Inhibitors of Leishmania Mexicana Pyruvate Kinase (LmPK) | purified LmPK, Kinase-Glo ATP luminescence, 1 h | AID 1721, 2009 | Q27686 | Potency, µM (top dose mostly 57.5 µM), inactives show at the top dose activity change, negative = inhibition, actives largely listed as inhibitors | actives 0.37% (n = 290,000); note: potency is the fitted concentration of half-maximal effect; % is set by controls: 0 for no effect and ±100 for the full control effect
Target sequence (Q27686 whole entry, looked up): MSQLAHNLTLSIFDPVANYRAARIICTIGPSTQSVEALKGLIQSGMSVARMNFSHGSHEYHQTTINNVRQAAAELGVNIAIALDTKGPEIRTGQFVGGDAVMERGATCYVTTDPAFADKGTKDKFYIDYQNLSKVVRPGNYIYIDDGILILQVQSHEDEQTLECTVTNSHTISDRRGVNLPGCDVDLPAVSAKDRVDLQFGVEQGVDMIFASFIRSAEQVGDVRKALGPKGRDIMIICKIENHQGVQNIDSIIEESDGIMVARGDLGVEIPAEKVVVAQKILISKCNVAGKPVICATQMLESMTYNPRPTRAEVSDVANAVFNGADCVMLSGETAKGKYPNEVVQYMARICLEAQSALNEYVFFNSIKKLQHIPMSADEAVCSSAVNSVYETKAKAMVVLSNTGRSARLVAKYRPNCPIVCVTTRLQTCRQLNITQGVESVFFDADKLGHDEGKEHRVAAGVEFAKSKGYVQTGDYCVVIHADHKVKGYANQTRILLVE
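Screened at intermediate enzyme activity to detect both inhibitors and activators: LmPK at 0.1 nM, with a 0.5 nM enzyme column as activation reference. PEP 0.5 mM, ADP 0.1 mM; ATP detected by luminescence after 1 h.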
NS1 inh: qHTS Assay for Inhibitors of Influenza NS1 Protein Function; actives 0.4% (n = 270,000); Potency, µM (doses to about 46.1 µM), for inactives: at the highest dose activity, positive = more growth; calls by dose curve; note: potency is the fitted concentration of half-maximal effect; actives are rising curves; nearly all actives have a fitted effect of over 50% in size
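Growth recovery, yeast-based: influenza A NS1 expressed in S. cerevisiae causes slow growth, and suppressors are detected by OD600. The parent strain without NS1 is used as positive control.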
Shiga inhibitor: A qHTS for Small Molecule Inhibitors of Shiga Toxin. Vero cells, Shiga toxin protein synthesis inhibition reporter. inhibition, % at 38.7 µM. actives 9.2% (n = 290,000). AID 2315, 2010; in the data active = inhibition mostly above about 28%, no sharp cut-off; inactive = mostly below about 43%; note: 0% is about no effect
TbPYK inhibitor: qHTS of Trypanosoma Brucei Inhibitors | TbPYK enzyme, Kinase-Glo Plus ATP luminescence, 45 min | Potency, µM (doses to about 76.8 µM), for the others: at the top dose activity, negative = inhibition, actives largely listed as inhibitors | actives 0.12% (n = 410,000); note: potency is the fitted concentration of half-maximal effect; % is set by controls: 0 for no effect and ±100 for the full control effect; nearly all actives have a fitted effect of over 50% in size
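ADP (130 uM final) triggers the TbPYK reaction after compound addition; incubation is 45 min at room temperature. Kinase-Glo Plus is then added and luminescence imaged. Normalized data are fitted to concentration-effect curves.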
Cycloheximide cs: Cycloheximide Counterscreen for Small Molecule Inhibitors of Shiga Toxin; actives 12% (n = 300,000); max response, %; cell reporter, cycloheximide protein synthesis inhibition counterscreen; AID 2314, 2010; in the data active = max response mostly above about 13%, no sharp cut-off; inactive = mostly below about 14%; note: read at 38.3 µM for the half of the compounds with a filed dose; 0% is about no effect
An asterisk follows results filed as active; ? = inconclusive; . = not tested or not shown. Unless noted, calls come from the whole dose curve; as a rule, active = well fitted curve in the direction sought with a large enough effect; inconclusive = small, poorly fitted or top-dose-only effect, or another doubt; inactive = no such curve, though single readings can be large; an effect the other way counts as inactive or inconclusive.

SMILES	SARS PLP yeast	LmPK inh	NS1 inh	Shiga inhibitor	TbPYK inhibitor	Cycloheximide cs
Cc1ccc(C(=O)CSc2nnc3ccc4ccccc4n23)cc1	.	.	.	.	-14%	.
CC(=O)Nc1ccc(C2=NN(c3ccccc3)C(c3ccccc3)C2)cc1 (centres undefined)	-5%	0%	3%	47*	-5%	43*
N#CCC(=O)N/N=C/c1cccc(Oc2ccccc2)c1	0%	-4%	?	2	-1%	10
O=C(OCc1cnc(Cl)s1)c1c(F)cccc1F	0%	-1%	-1%	52	-23%	9
COc1cc(OC)cc(-c2c(-c3cccs3)c3cc(-c4ccc5[nH]ccc5c4)ccc3n2C)c1	2%	.	.	.	2%	.
Cc1c(C(=O)NC(=S)NCC(C)C)oc2ccccc12	-10%	0%	0%	35	-4%	17*
CCOc1ccc(NC(=O)N(c2ccccc2)c2ccccc2)cc1	-5%	-11%	-9%	-4	0%	-4
CC1CN(C(=O)Nc2ccc(C(=O)NCc3ccccc3F)cc2)c2ccccc2S1 (centres undefined)	.	.	.	.	2%	.
COc1ccc2oc(=O)c(-c3nc4ccccc4o3)cc2c1	-17%	-11%	-7%	66*	8%	25*
CC(=O)N(C)c1ccc(N=Cc2c(O)ccc3ccccc23)cc1	-2%	-4%	-5%	25*	-3%	17*
Cc1ccc(NC(=O)COC(=O)CN2C(=O)c3ccccc3C2=O)cc1	5%	.	.	.	0%	.
Cc1cccc(/C=N/NC(=O)c2cc(-c3cccnc3)nc3ccccc23)c1	2%	1%	.	9	6%	-1
Cc1cc(-c2nnc(-c3cc4ccccc4oc3=O)o2)c(C)n1-c1ccccc1	3%	-3%	9%	36	-15%	32*
Cc1ccc(C)c(NC2=C(c3ccc(C(F)(F)F)cc3)C(=O)c3ccccc32)c1	.	.	.	.	-2%	.
Oc1cc[c]([Hg][Cl])cc1	.	.	.	.	1.4µM*	.
Cc1cccc(C2CC(c3ccccc3)=NN2c2ccc(S(N)(=O)=O)cc2)c1 (centres undefined)	.	.	.	.	7%	.
O=c1oc2ccccc2cc1-c1nc2c(s1)CCCC2	-8%	13µM*	-3%	56*	-21%	31*
Cc1ccccc1S(=O)c1ccccc1C(=O)O (centres undefined)	-1%	-10%	-1%	-3	-2%	1
O=C1NCCCN1Cc1ccc(F)cc1	-2%	7%	6%	-4	-2%	-1
O=C(ONC1=NCCCCC1)c1ccc(Cl)cc1	-29%	3%	-215%	37	-5%	17*
O=[N+]([O-])c1cccc(C2CC(c3ccccc3)=NN2c2ccccc2)c1 (centres undefined)	?	0%	-19%	55	-1%	20*
Cc1ccc(C(=S)NCS(=O)(=O)c2ccc(C)cc2)cc1	4%	9%	-11%	75	4%	19*
Cc1ccc(C)c(NC(=S)NNC(=O)c2ccc(Br)o2)c1	?	0%	25%	70*	-3%	16*
Oc1cccc(Nc2cc(-c3ccccc3)ncn2)c1	.	.	.	.	4%	.
COc1cccc(CN2CCN(c3ccc(F)cc3)C2=O)c1	-1%	4%	4%	33	8%	34*
SMILES	SARS PLP yeast	LmPK inh	NS1 inh	Shiga inhibitor	TbPYK inhibitor	Cycloheximide cs
O=C(N/N=C/c1ccccc1Cl)c1ccc(F)cc1	?	-10%	-16%	72*	1%	56*
Cc1ccc(S(=O)(=O)N(Cc2ccccc2)c2ccccc2C(=O)NCc2ccco2)cc1	-21%	3%	-45%	31	-10%	25*
COc1ccc(CSc2nc3ccccc3[nH]2)cc1	-18%	16µM*	-2%	74*	-10%	35*
c1ccc(C2CC(c3cccs3)=NN2c2ccccc2)cc1 (centres undefined)	0%	-5%	1%	94*	-9%	33*
O=C1N(Cc2ccc(F)cc2)CCN1c1ccc(F)cc1	-1%	-2%	-6%	58*	1%	29*
Cc1cccc(C)c1NC(=O)Cn1c(=O)n(CCC(=O)NCc2ccc3c(c2)OCO3)c(=O)c2sccc21	.	.	.	.	4%	.
Oc1ccccc1N=Cc1c(O)ccc2ccccc12	-6%	-7%	-57%	39*	-2%	11*
Cc1ccnc(NC(=O)c2oc3ccccc3c2C)c1	-3%	.	.	.	1%	.
CCn1c(C)nc2cc(N)ccc21	2%	1%	3%	74	5%	35*
CCN(C(=O)c1cc2cc3ccc(C)cc3nc2o1)c1ccc(OC)cc1	-14%	1%	-42%	37*	4%	36*
CCn1c(C)nc2cc(C(N)=O)ccc21	-1%	-5%	7%	6	1%	3
c1ccc(-c2cc(-c3ccccc3)on2)cc1	-2%	-20%	-6%	67*	?	35*
CCOc1ccc(CNC(=O)C2CCCN(S(=O)(=O)c3ccc4c(ccn4C)c3)C2)cc1 (centres undefined)	.	.	.	.	-3%	.
CC(c1ccco1)N(C(=O)COc1ccc(Cl)cc1Cl)c1ccccn1 (centres undefined)	-7%	-12%	-21%	126*	4%	53*
COC(=O)N/N=C\c1ccccc1OC/C=C/c1ccccc1	-3%	3%	-7%	39	0%	32*
CCN1/C(=C2\C(=O)N(C)C(=S)N2C)C=Cc2cc(OC)ccc21	-14%	?	2%	-17	-30%	-2
COC(=O)CCSCc1cn2cc(Cl)ccc2n1	-1%	-5%	4%	23	-4%	16*
COc1ccc(/C=N/Nc2cc(C)nc(N3CCOCC3)n2)c(OC)c1	1%	-3%	0%	12	2%	-2
COC(=O)[C@@]12CCCN1[C@H](c1ccc(-c3ccc(OC)cc3)cc1)[C@@H]1C(=O)N(C)C(=O)[C@@H]12	-15%	.	.	.	10%	.
O=C(NCCc1ccc(Cl)cc1)c1cc2c(s1)-c1ccccc1OC2	.	.	.	.	2%	.
COc1ccc(/C=N/Nc2nncc3ccccc23)c(OC)c1	0%	-1%	0%	106*	-1%	51*
NC(COCc1ccccc1)c1csc(NC(=O)Nc2cccc(C(F)(F)F)c2)n1 (centres undefined)	.	.	.	.	-9%	.
Cc1ccc(C(C(=O)NC2CCCCC2)N(C)Cc2ccccc2)cc1 (centres undefined)	.	.	.	.	2%	.
Cc1ccc(CNC(=O)CC(C)CC2=NS(=O)(=O)c3ccccc3N2)cc1 (centres undefined)	.	.	.	.	-1%	.
O=C(NC(=S)Nc1ccccc1F)c1ccc(Br)o1	1%	2%	6%	124*	-1%	33*
CC(c1ccco1)N(C(=O)COc1ccc(Cl)cc1)c1ccccn1 (centres undefined)	-12%	-7%	-12%	135*	-5%	39*
C/C(=N\Nc1nc2c(s1)CCCC2)c1ccccc1	-2%	0%	7%	143*	-12%	43*
C(=N\Nc1nncc2ccccc12)/c1ccccc1	-3%	?	-9%	73*	-1%	50*
